Bioassay records as filed in PubChem BioAssay.
HSV augment = increases HSV replication in cells; HSV replication augmentation in cells, fold increase; maximum fold increase; 0.005% of 220,000 active; in the data active means maximum fold increase above about 1.5; tested in PC3 cells
NPR2 activator = GC-B (human) receptor activation; activation, % at 10 µM; P20594; 0.11% of 370,000 active; HEK293-GC-B cells, CNP EC30, cGMP TR-FRET; 0% at EC30 CNP, 100% saturating CNP;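 active means activation at 10 µM reaching about 35% in either raw or pattern-adjusted values, limit read from the data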
Target sequence (P20594 whole entry, looked up): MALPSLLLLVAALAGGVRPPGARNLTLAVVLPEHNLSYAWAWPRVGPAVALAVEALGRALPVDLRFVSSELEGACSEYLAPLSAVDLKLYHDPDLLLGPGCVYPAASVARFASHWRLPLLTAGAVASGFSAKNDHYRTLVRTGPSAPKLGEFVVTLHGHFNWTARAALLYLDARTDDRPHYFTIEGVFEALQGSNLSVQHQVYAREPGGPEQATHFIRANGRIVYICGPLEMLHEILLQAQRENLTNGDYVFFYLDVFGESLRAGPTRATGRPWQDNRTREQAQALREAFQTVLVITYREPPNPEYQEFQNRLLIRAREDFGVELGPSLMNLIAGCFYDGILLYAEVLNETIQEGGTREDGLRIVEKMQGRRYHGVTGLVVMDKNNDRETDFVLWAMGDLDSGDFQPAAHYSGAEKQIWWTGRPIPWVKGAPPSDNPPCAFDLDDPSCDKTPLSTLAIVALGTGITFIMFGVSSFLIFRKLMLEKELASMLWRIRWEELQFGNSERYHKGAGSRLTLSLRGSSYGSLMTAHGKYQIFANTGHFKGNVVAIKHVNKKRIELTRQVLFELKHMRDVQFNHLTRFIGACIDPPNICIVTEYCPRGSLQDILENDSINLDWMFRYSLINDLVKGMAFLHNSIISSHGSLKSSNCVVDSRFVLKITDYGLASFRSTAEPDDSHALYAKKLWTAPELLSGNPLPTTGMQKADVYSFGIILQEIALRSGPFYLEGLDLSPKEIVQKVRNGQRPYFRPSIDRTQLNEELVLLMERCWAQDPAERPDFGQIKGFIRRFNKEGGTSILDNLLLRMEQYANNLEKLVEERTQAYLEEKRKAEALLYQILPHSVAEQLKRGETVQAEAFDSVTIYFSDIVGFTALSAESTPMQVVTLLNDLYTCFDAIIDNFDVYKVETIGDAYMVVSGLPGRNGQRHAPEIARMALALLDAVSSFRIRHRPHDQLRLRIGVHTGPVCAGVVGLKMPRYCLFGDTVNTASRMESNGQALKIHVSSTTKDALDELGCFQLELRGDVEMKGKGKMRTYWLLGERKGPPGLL
A1 inh = inhibitors of the anti-apoptotic protein A1, read as caspase activation; MEF A1-2A-BIM cells, Caspase-Glo 3/7 luminescence, 3 h; percent of clofoctol response, vehicle zero; caspase activation, % (test concentration not listed); 0.066% of 330,000 active; AID 2462;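 active means over half of replicate activation scores above 10%, or exactly half above 10 with the replicate mean above 10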
Efflux pump mplx = inhibitors of Candida antifungal efflux pumps expressed in yeast. S. cerevisiae Candida pump triplex, Nile Red efflux. inhibition, % at 10 µM. 0.44% of 330,000 active;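 active means plate passing quality check with inhibition over a set limit, or well fluorescence over plate mean plus 4 SD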;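 further: Nile Red retained in pooled yeast measured as flow cytometry median fluorescence; 0% = buffer negative control and 100% = Enniatin B positive control; higher means more Nile Red kept so more efflux inhibition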
TAG inh = reduces triacylglycerol accumulation in H9c2 cells | inhibition, % at 12.5 µM | 0.66% of 230,000 active | Nile Red lipid (TAG) fluorescence; cells loaded with 200 µM oleic acid;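 active means pattern-corrected inhibition of lipid staining of at least 50% with the nuclear-stain viability signal not falling by more than 50%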;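 further: 0% = DMSO wells and 100% = triacsin C control wells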
GC-A act = GC-A (human) enzyme activation. 0.14% of 370,000 active. HEK293 GC-A cells, cGMP TR-FRET, EC30 ANP; 0% at EC30 ANP, 100% saturating ANP. activation, % at 10 µM. P16066; in the data active means activation above about 40%
Cmpd fluor yeast = flagged as fluorescent in efflux inhibitor counter-screen; shares compounds with Efflux pump mplx; S. cerevisiae AD/pABC3, compound fluorescence, flow cytometry; fluorescence ratio to DMSO, % at 10 µM; 4% of 1,700 active; AID 588517;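 active means fluorescence ratio to DMSO above its plate's cutoff, the plate mean ratio plus 5 SD, cut at about 210% in these data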;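 further: unstained yeast with no Nile Red so the signal is compound autofluorescence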
CaMdr1 efflux inh = blocks the Candida albicans Mdr1 efflux pump in yeast | shares compounds with Efflux pump mplx | S. cerevisiae AD/CaMDR1, Nile Red efflux, flow cytometry | inhibition, % at 10 µM | 1% of 1,700 active; in the data active means inhibition above about 26%;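 further: 0% = DMSO vehicle and 100% = reference inhibitor; higher means more Nile Red retained so more efflux inhibition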
Cdr2 pump inh = Candida Cdr2 efflux pump inhibition. shares compounds with Efflux pump mplx. S. cerevisiae AD/CaCDR2, Nile Red retention, flow cytometry. Nile Red retention ratio vs DMSO, % at 10 µM. 4% of 1,700 active; in the data active means Nile Red retention ratio vs DMSO above about 190%;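 further: higher ratio means more blocking of Cdr2 efflux of the dye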
CaCdr1 efflux inh = Candida Cdr1 efflux pump inhibition; shares compounds with Efflux pump mplx; inhibition, % at 10 µM; S. cerevisiae AD/CaCDR1, Nile Red efflux, flow cytometry; 1% of 1,700 active;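 active means inhibition above the screen-wide mean plus twice its standard deviation, cut at about 32% in these data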
Active calls of the source: *; i = inactive; · = no result shown. Only some compounds are listed: those with a hit (about 1% of all), similar ones and a draw of the others.

SMILES	HSV augment	NPR2 activator	A1 inh	Efflux pump mplx	TAG inh	GC-A act	Cmpd fluor yeast	CaMdr1 efflux inh	Cdr2 pump inh	CaCdr1 efflux inh
Cc1ccc(CN2C(=O)C(Cc3ccccc3)Nc3ncnc(N4CCN(c5ccccc5)CC4)c32)cc1 (centres undefined)	·	-5	0	1.1*	-10	-3	96	0	110	0
COc1cc2cc(CN(CCc3ccccc3C)C(=S)NCCCN(C)C)c(=O)[nH]c2cc1OC	i	0	1	8.9*	·	0	105	0	97	0
c1ccc(CN(Cc2ccco2)C(c2ccncc2)c2nnnn2C2CCCC2)cc1 (centres undefined)	i	5	0	0.6*	·	-2	108	0	101	0
CCN=C1S/C(=C/c2cc(C)n(-c3ccc(Cl)cc3F)c2C)C(=O)N1CC	·	-24	·	·	·	-16	·	·	·	·
Cc1cccc(C)c1-n1nnnc1C1c2ccccc2OCC(=O)N1Cc1ccc(F)cc1 (centres undefined)	·	-12	·	·	·	-10	·	·	·	·
COc1ccc(NC2CC(=O)N(c3cc([N+](=O)[O-])ccc3C)C2=O)cc1 (centres undefined)	i	-1	0	1.1*	-10	0	115	0	114	0
C/C(Cl)=C\C[N+](C)(C)CC(=O)OCCc1ccccc1	i	9	0	0.5*	-5	-9	101	0	96	0
CC1CCN(Cc2c(C(=O)N/N=C/c3ccc(OC(C)C)cc3)nnn2-c2nonc2N)CC1	·	-1	1	0.4*	·	2	111	0	108	0
COc1cc2c(cc1NC(=O)CSc1nnc(-c3cccc(Cl)c3)n1-c1ccccc1)oc1ccccc12	·	-2	·	·	·	1	·	·	·	·
COc1ccc(NC(=O)/C(C#N)=C/c2ccc(OCc3ccccc3F)cc2)cc1	i	1	0	6.5*	·	0	96	0	100	0
Cc1cccnc1NC(=O)CCNS(=O)(=O)c1ccc2c(c1)c(=O)n(C)c(=O)n2C	i	0	0	0	5	-1	·	·	·	·
COc1ccc(CNC(=O)c2sc3nc(C)c(Cl)c(C)c3c2N)cc1	·	-2	·	·	·	4	·	·	·	·
O=C(N[C@@H](Cc1ccccc1)C(=O)N1CCC2CCN(S(=O)(=O)c3ccccc3)CC21)[C@@H]1CCCN1 (some centres undefined)	·	8	·	·	·	6	·	·	·	·
Cc1cc(C(=O)NC2CC(C)(C)Cc3c2cnn3-c2ccc(F)cc2)no1 (centres undefined)	·	-1	0	0	5	-3	103	0	101	0
O=C(c1sc2ccccc2c1Cl)N1CCN(c2ccccc2F)CC1	i	5	0	21*	-9	-2	99	0	112	0
CN(CC(=O)Nc1ccccc1)CC(=O)Nc1ccccc1Cl	·	4	0	0	·	2	·	·	·	·
CCOC(=O)c1cnc2c(C)cccc2c1NCCc1ccc(OC)c(OC)c1	i	-6	1	0	-36	1	·	·	·	·
Nc1nc2c(ncn2[C@@H]2O[C@H](CNCc3ccc4ncccc4c3)[C@@H](O)[C@H]2O)c(=O)[nH]1	·	13	·	·	·	12	·	·	·	·
Cc1cc2c(cc1C)CSC(c1ccc3ccccc3c1O)SC2	i	-2	-1	0	0	-4	·	·	·	·
N#Cc1ccc(Cn2ccc3ccc(-c4ccc5ccn(C(=O)C6CCC6)c5c4)cc32)cc1	·	1	·	·	·	5	·	·	·	·
CNC(=S)Nc1ccc(C)cc1	i	5	0	11*	·	-1	100	0	102	0
COc1cc(OC)c(C(=O)O/N=C(\N)c2ccc(C)cc2)cc1OC	·	-6	-1	0	·	6	·	·	·	·
COc1ccc(C[C@@H]2CN3C(=NC[C@@H]3Cc3ccc(O)cc3)N2C[C@H](C)NC(=O)CCC2CCCCC2)cc1	i	·	1	0	45	·	·	·	·	·
